Assay [1] has as its target Glucocorticoid receptor (Homo sapiens) (UniProt P04150). Briefly: qHTS assay for small molecule agonists of glucocorticoid receptor signaling (AID 588532; active means well fitted curve in the direction sought with a large enough effect in the signal ratio, with a control signal flat; the % refers to the signal ratio;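 further: 100% = dexamethasone at 0.1 µM and 0% = DMSO only wells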). The note with it: HeLa MMTV-bla, beta-lactamase ratio, agonist, 18 h; stronger effect = higher value; percent of dexamethasone control, DMSO zero. Put shortly: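 Quantitative HTS using CellSensor MMTV-bla HeLa cells in charcoal/dextran-treated serum; compounds tested up to 92 uM. After 18 h at 37 C, CCF4 dye reported reporter induction.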
Background: In qHTS, concentration-response curves come from the screen itself.

Assay [2] shares this target. The assay can be described thus: qHTS assay for small molecule antagonists of glucocorticoid receptor signaling (AID 588533; active means well fitted inhibition curve with a large enough effect in the signal ratio, with a control signal flat, not every such curve was filed as active; the % refers to the signal ratio;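 further: cells stimulated with 2 nM dexamethasone as agonist; on the % scale 0 is the no-effect control and ±100 the full control effect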). Particulars: HeLa MMTV-bla, GRE beta-lactamase ratio, antagonist mode, 18 h; series mostly up to 76.8 µM. Put shortly: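 Antagonist-mode qHTS: compound titrations added to GRE-bla HeLa cells, then dexamethasone 2 nM final; 18 h, 37 C. CCF4 FRET fluorescence normalized to dexamethasone and DMSO; IC50 from Hill fit.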

In assay [3] the target is Peroxisome proliferator-activated receptor delta (Homo sapiens) (UniProt Q03181). Briefly: qHTS assay for small molecule agonists of peroxisome proliferator-activated receptor delta signaling (AID 588534).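 Further: 0% = DMSO basal wells and 100% = positive control agonist at 10 µM.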 The note with it: HEK293T PPARdelta-UAS-bla, beta-lactamase ratio, 18 h; series mostly up to 76.7 µM. In a few lines:
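EC50 and efficacy values derive from Hill fits of a concentration series in a beta-lactamase reporter cell assay. Exposure is 18 hrs at 37 C, with CCF4 fluorescence as the readout.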

Assay [4] in a line: qHTS assay for small molecule antagonists of peroxisome proliferator-activated receptor delta signaling (AID 588535; active means well fitted inhibition curve with a large enough effect in the signal ratio, with a control signal flat, not every such curve was filed as active; the % refers to the signal ratio;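 on max response: cells co-treated with a PPAR-delta agonist as stimulator during compound exposure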). Particulars: HEK293T PPARd-UAS-bla, beta-lactamase FRET ratio, 18 h; 460 nm channel. Put shortly: (§1)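 Antagonist-mode qHTS using GeneBLAzer PPAR-delta-UAS-bla HEK293T cells; compound exposure 18 hrs at 37 C over a titration. Ratiometric CCF4 fluorescence at 460/530 nm; concentration-response points fitted to the Hill equation.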

For assay [5], the target named is Peroxisome proliferator-activated receptor delta (Homo sapiens) (UniProt Q03181). The assay is described as above. Particulars: HEK293T PPARd-UAS-bla, beta-lactamase FRET ratio, 18 h; series mostly up to 76.7 µM. Put shortly: as §1
Assay [6] concerns the target Peroxisome proliferator-activated receptor gamma (Homo sapiens) (UniProt P37231). The assay can be described thus: qHTS assay for small molecule agonists of peroxisome proliferator-activated receptor gamma signaling (AID 588536; active means well fitted curve in the direction sought with a large enough effect in the signal ratio, with a control signal flat, not every such curve was filed as active; the % refers to the signal ratio). Particulars: HEK293 PPARg-UAS-bla, beta-lactamase ratio, 16 h, percent of rosiglitazone response, DMSO as zero; series mostly up to 76.7 µM. Put shortly: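 Beta-lactamase reporter read-out: CCF4 fluorescence (ex 405, em 460/530 nm) after 2 h at RT. HEK293 GeneBLAzer cells were treated for 16 h at 37 C. Hill fits gave EC50 and efficacy versus 2 uM rosiglitazone (100%) and DMSO (0%).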

Assay [7] in a line: qHTS assay for small molecule agonists of retinoid X receptor alpha signaling (AID 588544).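 On activation: 0% = DMSO basal wells and 100% = reference agonist.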 Particulars: HEK293T RXRa-UAS-bla, beta-lactamase reporter, 18 h; 530 nm emission.
In assay [8] the target is Retinoic acid receptor RXR-alpha (Homo sapiens) (UniProt P19793). Described as above. Particulars: HEK293T RXRa-UAS-bla, beta-lactamase reporter, 18 h; series mostly up to 76.7 µM.
Assay [9] addresses Thyroid hormone receptor beta (Homo sapiens) (UniProt P10828). Briefly: qHTS assay for small molecule agonists of thyroid hormone receptor beta signaling (AID 588545). The note with it: TR-UAS-bla GripTite HEK 293, beta-lactamase ratio, agonist mode, 18 h, percent of T3 response, DMSO as zero; series mostly up to 76.7 µM. Put shortly:
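In this cell-based screen, titrated compounds act on HEK 293 cells held in medium with 2% charcoal/dextran FBS, NEAA and pyruvate for 18 hrs at 37 C. Responses are expressed relative to T3 (10 nM) as 100% and basal DMSO as 0%.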

The nature of assay [10]: qHTS assay for small molecule antagonists of retinoid X receptor alpha signaling (AID 588546; active means well fitted inhibition curve with a large enough effect in the signal ratio, with a control signal flat, not every such curve was filed as active; the % refers to the signal ratio;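 further: cells stimulated with 9-cis-retinoic acid as agonist; on the % scale 0 is the no-effect control and ±100 the full control effect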). Particulars: HEK293T RXRa-UAS-bla, beta-lactamase ratio, antagonist mode; measured here: W530 green channel, cytotoxicity proxy. In a few lines:
(§2)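 Beta-lactamase reporter inhibition, read as CCF4 fluorescence ratio (ex 405, em 460/530 nm) after 2 h at RT. HEK293T UAS-bla cells, 2500/well, were stimulated with 9-cis-RA at 500 or 100 nM final alongside test compound for 18 h at 37 C.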

Assay [11] deals with Retinoic acid receptor RXR-alpha (Homo sapiens) (UniProt P19793). Described as above. The note with it: HEK293T RXRa-UAS-bla, beta-lactamase ratio, antagonist mode. Put shortly: as §2
Assay [12] deals with Thyroid hormone receptor beta (Homo sapiens) (UniProt P10828). Briefly: qHTS assay for small molecule antagonists of thyroid hormone receptor beta signaling (AID 588547; active means well fitted inhibition curve with a large enough effect in the signal ratio, with a control signal flat, not every such curve was filed as active; the % refers to the signal ratio;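 further: cells stimulated with 0.4 nM T3 agonist during compound exposure; on the % scale 0 is the no-effect control and ±100 the full control effect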). The note with it: TR-UAS-bla HEK293, beta-lactamase ratio, antagonist mode, 18 h. Put shortly:
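Inhibition of T3-driven (0.4nM final) beta-lactamase reporter activity was measured over 0.59 nM to 92 uM compound after 18 h at 37 C. The cells were GripTite HEK293 TR-UAS-bla in charcoal/dextran-stripped serum, with CCF4 ratio read-out and IC50 from Hill fits.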

Assay [13] has as its target Luciferin 4-monooxygenase (Photinus pyralis) (UniProt P08659). Briefly: Biochemical firefly luciferase enzyme assay for NPC (AID 624030; active means well fitted curve in the direction sought with a large enough effect; an effect the other way counts as inactive or inconclusive;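 further: purified P. pyralis luciferase at 10 nM with luciferin and ATP substrate; 0% = DMSO and -100% = full luciferase inhibition by PTC124 control; nearly all actives have a fitted effect of over 70% in size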). Particulars: purified P. pyralis luciferase, luminescence, 5 min; series mostly up to 58.6 µM. Put shortly:
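Direct inhibition of firefly luciferase enzyme (10 nM final, 50 mM Tris Acetate) assessed by luminescence within 5 minutes. Percent activity scaled between DMSO and PTC124 positive control, with concentration-effect curves classified by fit quality and response.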

In assay [14] the target is Peroxisome proliferator-activated receptor gamma (Homo sapiens) (UniProt P37231). The assay can be described thus: qHTS assay for small molecule antagonists of peroxisome proliferator-activated receptor gamma signaling (AID 588537; active means well fitted inhibition curve with a large enough effect in the signal ratio, with a control signal flat, not every such curve was filed as active; the % refers to the signal ratio;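 further: reporter cells co-stimulated with 50 nM rosiglitazone agonist during compound treatment; % of control where 0% means no effect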). The note with it: HEK293 PPARg-UAS-bla, beta-lactamase ratio, antagonist mode; series mostly up to 76.8 µM. Put shortly: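 Cell-based beta-lactamase assay; GW9662 served as the antagonist control. Stimulation used rosiglitazone, final 50 nM, 16 h, 37 C.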

Assay [15] addresses Vitamin D3 receptor (Homo sapiens) (UniProt P11473). The assay can be described thus: qHTS assay for small molecule antagonists of vitamin D receptor signaling (AID 588541).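 Further: receptor activated by calcitriol during compound treatment; on the % scale 0 is the no-effect control and ±100 the full control effect.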 The note with it: HEK293T VDR-UAS-bla, beta-lactamase ratio, antagonist mode; series mostly up to 76.7 µM. In a few lines: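 Antagonist-mode beta-lactamase reporter assay: HEK293T VDR-UAS-bla cells were exposed to titrated compound alongside 1-alpha,25-dihydroxyvitamin D3 at 3 nM final for 16 h. Values were normalized to the 50 nM agonist control and DMSO basal, with IC50 and efficacy from Hill equation fits.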

Assay [16] has the same target. The assay can be described thus: qHTS assay for small molecule agonists of vitamin D receptor signaling (AID 588543).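 Further: 0% = DMSO basal and 100% = reference agonist control.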 The note with it: HEK293T VDR-UAS-bla, beta-lactamase ratio, 16 h; series mostly up to 76.8 µM. Put shortly:
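VDR-UAS-bla HEK293T cells, 2000/well, 2% charcoal-stripped FBS; compound titration 16 h at 37 C; CCF4 beta-lactamase ratio read. Normalized to 50 nM 1-alpha,25-dihydroxyvitamin D3 (100%) and DMSO; Hill fit gives EC50, efficacy.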

In assay [17] the target is Voltage-gated inwardly rectifying potassium channel KCNH2 (Homo sapiens) (UniProt Q12809). Briefly: qHTS Assay for Small Molecule Inhibitors of the Human hERG Channel Activity (AID 588834; active means well fitted curve in the direction sought with a large enough effect; an effect the other way counts as inactive or inconclusive;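 further: top concentration of the series differs between compounds; on the % scale 0 is the no-effect control and ±100 the full control effect; lower thallium flux fluorescence means stronger hERG block; nearly all actives have a fitted effect of over 50% in size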). Particulars: U2OS BacMam hERG, FluxOR thallium flux fluorescence; series mostly up to 46.1 µM. Put shortly: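 Thallium serves as surrogate for K+ influx through BacMam-delivered hERG in U2OS cells. Compounds are added for about 10 minutes after dye loading; stimulation buffer then starts flux, monitored kinetically on FDSS.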

Assay [18] is described as follows: S16 Schwann cell viability assay (CellTiter-Glo assay) (AID 624031; active means well fitted curve in the direction sought with a large enough effect; an effect the other way counts as inactive or inconclusive;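 further: native untransfected S16 rat Schwann cells; plate controls were DMSO-treated cells for no effect and cell-free wells for full effect; nearly all actives have a fitted effect of over 70% in size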). Particulars: S16 rat Schwann cells viability, 24 h; series mostly up to 57.5 µM. In a few lines: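 Parental S16 cells, 24 h compound, 37 °C. ATP-luminescence viability; DMSO = 0% activity, empty wells as reference; curves classified by fit quality and efficacy.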
For orientation: ATP-based viability assays read luminescence as a measure of living cells.

A short description of assay [19]: S16 Schwann cell PMP22 intronic element firefly luciferase assay (AID 624032; active means well fitted curve in the direction sought with a large enough effect; an effect the other way counts as inactive or inconclusive;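 further: plate controls were DMSO for no effect and PTC124 positive control mean for full effect; nearly all actives have a fitted effect of over 30% in size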). The note with it: S16 rat Schwann cells, PMP22 element FLuc, 24 h; series mostly up to 57.5 µM. Put shortly: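 Luciferase reporter of PMP22 intronic-element expression in stably transfected S16 rat Schwann cells, read by ONE-Glo luminescence after 24 h compound exposure at 37 C. Activity scaled between DMSO (0%) and positive-control PTC124; concentration-effect curves quality-classified.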

Each structure is given as a SMILES string. “And” between values parts separate entries of the source, which are not always exact repeats. Identical values can stand only once. Records with an inconclusive call do not appear. The source made the active and inactive calls. Unless noted, the call rests on the fitted dose curve.

Voltage-gated inwardly rectifying potassium channel KCNH2 (Homo sapiens), sequence (Q12809 whole entry, looked up): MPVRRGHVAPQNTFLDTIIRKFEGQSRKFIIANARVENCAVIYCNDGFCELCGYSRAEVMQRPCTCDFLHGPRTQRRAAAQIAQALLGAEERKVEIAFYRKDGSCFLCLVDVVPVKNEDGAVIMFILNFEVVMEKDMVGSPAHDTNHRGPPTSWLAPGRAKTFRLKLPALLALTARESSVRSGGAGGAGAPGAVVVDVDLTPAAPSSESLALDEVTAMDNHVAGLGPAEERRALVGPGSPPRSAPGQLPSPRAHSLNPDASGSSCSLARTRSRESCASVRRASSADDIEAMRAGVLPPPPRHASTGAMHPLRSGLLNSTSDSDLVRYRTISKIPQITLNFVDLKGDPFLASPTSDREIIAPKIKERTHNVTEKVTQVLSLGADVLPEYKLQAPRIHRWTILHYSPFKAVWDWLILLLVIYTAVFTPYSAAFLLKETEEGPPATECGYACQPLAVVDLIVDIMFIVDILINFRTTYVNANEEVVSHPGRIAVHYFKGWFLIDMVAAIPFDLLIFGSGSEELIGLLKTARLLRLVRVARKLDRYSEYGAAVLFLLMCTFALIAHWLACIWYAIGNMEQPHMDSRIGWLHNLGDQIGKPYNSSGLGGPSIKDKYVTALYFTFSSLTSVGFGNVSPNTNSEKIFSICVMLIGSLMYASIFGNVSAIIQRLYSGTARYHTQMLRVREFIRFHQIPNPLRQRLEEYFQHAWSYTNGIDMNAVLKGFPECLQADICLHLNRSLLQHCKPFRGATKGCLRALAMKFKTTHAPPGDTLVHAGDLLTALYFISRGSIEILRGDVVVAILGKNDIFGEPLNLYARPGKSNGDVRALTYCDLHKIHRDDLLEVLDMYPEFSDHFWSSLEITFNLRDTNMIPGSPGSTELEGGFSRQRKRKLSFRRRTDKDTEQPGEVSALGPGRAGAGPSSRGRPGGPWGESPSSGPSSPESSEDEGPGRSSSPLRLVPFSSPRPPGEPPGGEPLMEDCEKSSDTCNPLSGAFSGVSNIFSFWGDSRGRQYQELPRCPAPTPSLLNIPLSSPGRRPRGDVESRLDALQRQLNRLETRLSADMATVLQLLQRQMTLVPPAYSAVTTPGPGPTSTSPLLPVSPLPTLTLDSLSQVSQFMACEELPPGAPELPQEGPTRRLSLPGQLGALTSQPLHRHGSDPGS
Peroxisome proliferator-activated receptor delta (Homo sapiens), sequence (Q03181 whole entry, looked up): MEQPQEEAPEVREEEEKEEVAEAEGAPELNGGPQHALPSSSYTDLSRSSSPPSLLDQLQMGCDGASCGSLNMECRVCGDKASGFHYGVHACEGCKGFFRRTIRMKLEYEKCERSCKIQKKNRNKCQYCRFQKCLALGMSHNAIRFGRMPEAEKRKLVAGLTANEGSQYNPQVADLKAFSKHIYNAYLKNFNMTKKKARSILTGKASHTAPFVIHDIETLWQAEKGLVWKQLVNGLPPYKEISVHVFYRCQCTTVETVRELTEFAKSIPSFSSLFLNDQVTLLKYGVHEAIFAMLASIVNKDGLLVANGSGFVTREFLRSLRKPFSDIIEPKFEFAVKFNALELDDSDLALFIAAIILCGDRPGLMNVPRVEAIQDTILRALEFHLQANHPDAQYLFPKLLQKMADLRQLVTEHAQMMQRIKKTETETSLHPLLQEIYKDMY
Vitamin D3 receptor (Homo sapiens), sequence (P11473 whole entry, looked up): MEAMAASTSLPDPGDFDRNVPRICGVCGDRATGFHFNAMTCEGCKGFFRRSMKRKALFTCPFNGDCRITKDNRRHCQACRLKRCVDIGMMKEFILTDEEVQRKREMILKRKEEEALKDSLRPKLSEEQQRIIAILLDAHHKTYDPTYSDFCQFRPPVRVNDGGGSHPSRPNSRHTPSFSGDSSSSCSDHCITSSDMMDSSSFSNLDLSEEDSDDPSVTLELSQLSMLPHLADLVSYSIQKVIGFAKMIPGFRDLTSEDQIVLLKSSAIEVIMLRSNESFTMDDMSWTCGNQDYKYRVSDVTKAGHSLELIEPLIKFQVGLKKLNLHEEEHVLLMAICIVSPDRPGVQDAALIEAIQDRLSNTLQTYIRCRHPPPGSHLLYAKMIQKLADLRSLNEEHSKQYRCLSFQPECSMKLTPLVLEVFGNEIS
Glucocorticoid receptor (Homo sapiens), sequence (P04150 whole entry, looked up): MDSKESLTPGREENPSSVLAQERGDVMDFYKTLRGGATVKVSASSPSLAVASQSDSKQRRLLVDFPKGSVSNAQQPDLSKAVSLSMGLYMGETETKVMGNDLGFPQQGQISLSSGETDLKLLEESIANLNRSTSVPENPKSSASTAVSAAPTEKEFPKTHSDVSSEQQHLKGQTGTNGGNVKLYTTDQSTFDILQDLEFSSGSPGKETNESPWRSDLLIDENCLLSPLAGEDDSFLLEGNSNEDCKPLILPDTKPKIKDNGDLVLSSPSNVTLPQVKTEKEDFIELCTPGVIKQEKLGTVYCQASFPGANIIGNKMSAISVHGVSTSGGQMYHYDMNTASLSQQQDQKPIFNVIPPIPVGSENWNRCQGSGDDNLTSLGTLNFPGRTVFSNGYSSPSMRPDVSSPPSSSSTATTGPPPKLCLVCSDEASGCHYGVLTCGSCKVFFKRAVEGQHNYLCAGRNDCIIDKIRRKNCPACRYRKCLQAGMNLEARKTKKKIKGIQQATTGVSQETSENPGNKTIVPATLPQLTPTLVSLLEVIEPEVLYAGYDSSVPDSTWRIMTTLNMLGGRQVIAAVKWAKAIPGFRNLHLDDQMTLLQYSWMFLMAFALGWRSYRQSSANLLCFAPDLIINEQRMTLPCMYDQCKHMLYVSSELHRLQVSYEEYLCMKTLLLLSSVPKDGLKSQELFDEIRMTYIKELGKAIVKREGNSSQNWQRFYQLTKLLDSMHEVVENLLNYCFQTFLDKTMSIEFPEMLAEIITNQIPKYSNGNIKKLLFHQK
Luciferin 4-monooxygenase (Photinus pyralis), sequence (P08659 whole entry, looked up): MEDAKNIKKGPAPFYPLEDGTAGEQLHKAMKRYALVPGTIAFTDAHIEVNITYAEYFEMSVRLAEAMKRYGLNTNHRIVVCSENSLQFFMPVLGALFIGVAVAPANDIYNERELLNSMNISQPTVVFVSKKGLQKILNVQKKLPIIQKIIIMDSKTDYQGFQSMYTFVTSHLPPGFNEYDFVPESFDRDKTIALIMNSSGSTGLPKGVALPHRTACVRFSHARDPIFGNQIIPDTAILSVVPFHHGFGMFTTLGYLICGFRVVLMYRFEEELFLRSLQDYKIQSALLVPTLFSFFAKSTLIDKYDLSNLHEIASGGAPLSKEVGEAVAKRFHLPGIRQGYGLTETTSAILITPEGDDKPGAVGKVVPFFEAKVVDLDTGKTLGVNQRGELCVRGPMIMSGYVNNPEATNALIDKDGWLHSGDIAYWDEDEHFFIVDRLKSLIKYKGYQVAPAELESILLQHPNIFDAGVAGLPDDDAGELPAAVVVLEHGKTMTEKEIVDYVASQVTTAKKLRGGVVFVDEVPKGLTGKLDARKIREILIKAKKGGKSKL
Peroxisome proliferator-activated receptor gamma (Homo sapiens), sequence (P37231 whole entry, looked up): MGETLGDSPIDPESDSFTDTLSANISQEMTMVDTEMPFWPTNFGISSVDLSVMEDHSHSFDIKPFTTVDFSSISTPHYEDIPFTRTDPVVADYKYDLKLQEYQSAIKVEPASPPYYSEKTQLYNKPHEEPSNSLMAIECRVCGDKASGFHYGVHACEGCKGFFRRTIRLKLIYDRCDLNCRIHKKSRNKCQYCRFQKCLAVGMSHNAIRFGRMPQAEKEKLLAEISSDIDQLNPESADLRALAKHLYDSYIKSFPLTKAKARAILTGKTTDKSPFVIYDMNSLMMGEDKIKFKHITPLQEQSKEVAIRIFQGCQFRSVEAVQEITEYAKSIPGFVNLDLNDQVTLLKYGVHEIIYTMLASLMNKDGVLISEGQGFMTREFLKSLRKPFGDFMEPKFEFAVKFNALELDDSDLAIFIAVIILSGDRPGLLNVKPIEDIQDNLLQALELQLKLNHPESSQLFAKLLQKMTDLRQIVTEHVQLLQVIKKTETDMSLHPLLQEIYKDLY
Retinoic acid receptor RXR-alpha (Homo sapiens), sequence (P19793 whole entry, looked up): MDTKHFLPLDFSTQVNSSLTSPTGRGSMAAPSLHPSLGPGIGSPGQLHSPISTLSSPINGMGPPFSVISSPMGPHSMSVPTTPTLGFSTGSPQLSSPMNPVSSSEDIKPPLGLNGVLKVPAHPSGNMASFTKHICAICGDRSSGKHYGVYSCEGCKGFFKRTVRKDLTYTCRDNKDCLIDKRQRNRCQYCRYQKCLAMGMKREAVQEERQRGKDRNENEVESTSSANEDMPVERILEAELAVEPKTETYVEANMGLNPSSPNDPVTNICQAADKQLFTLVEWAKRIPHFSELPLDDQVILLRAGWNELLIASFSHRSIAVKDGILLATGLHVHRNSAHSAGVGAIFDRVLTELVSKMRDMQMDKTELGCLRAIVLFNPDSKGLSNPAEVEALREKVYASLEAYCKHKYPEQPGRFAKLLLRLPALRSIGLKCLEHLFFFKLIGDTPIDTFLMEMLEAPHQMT
Thyroid hormone receptor beta (Homo sapiens), sequence (P10828 whole entry, looked up): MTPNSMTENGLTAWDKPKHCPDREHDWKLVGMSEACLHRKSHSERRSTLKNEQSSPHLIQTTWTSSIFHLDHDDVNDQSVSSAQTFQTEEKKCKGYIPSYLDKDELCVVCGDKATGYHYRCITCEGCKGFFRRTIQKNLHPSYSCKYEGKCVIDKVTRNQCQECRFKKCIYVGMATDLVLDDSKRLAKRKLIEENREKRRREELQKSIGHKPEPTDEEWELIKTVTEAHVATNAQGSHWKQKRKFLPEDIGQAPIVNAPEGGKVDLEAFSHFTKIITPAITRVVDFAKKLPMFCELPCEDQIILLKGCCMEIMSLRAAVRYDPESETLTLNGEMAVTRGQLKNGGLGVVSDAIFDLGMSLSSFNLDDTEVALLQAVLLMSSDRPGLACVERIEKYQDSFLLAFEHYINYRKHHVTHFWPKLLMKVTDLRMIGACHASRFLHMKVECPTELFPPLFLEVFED

Turning to `CCCCOC(=O)c1ccccc1C(=O)OCc1ccccc1`, the activation in assay [1] was 3.04% (inactive) and 3.89% (inactive). In addition, the Potency result in assay [2], in assay [5], in assay [8] and in [13] was “inactive” throughout. Also, the result in assay [3], in [6] and in assay [9] was inactive. The max response in [4] is -18.4% and -2.86%; in assay [7], -17.6% and 5.59%; in assay [10] it was -7.26% and -17.3%; in assay [11] it was 2.44% (inactive) and -9.61% (inactive). In addition, the activity change % (negative = inhibition) in assay [12] is 11.3% (inactive).
With `CCOCCOC(C)=O`, the activation in [1] is -2.6% (inactive). Also, the Potency entry in [2], in [14], in assay [15], in assay [8], in assay [17] and in [13] was “inactive” throughout. The outcome in assay [3], in [6] and in [16] was inactive. The figures for the max response in assay [7], in assay [10] and in [11] were -8.15%, -4.94% and 11% (inactive), respectively. In assay [12], the activity change % (negative = inhibition) is 9.89% (inactive).
Consider `CC(C)(C)C(O)C(Oc1ccc(Cl)cc1)n1cncn1` (configuration not stated), for which the outcome in assay [6] and in assay [16] was inactive. For the same molecule, the Potency entry in assay [14], in assay [15] and in assay [13] was “inactive” each time. In addition, the max response in assay [10] was -12.3%; in [11], -0.566% (inactive). Also, the activity change % (negative = inhibition) in [12] is -8.05% (inactive).
Consider `CN(C)[C@@H]1C(=O)C(C(N)=O)=C(O)[C@@]2(O)C(=O)C3=C(O)c4c(O)cccc4[C@@](C)(O)[C@H]3[C@H](O)[C@@H]12`, for which the result in assay [6] and in [9] was inactive. In addition, the Potency entry in [14], in assay [8], in [17], in assay [13], in [18] and in assay [19] was “inactive” in each case. Further, the max response in assay [7] is 10.7% and 6.3% and 19.5%; in [10], 16.2% and 7.17% and 21.1%; in assay [11], -9.03% (inactive) and -41.7% (inactive) and -15.3% (inactive). Also, in assay [12], the activity change % (negative = inhibition) is 2.86% (inactive) and -5.16% (inactive) and -23.7% (inactive).
Regarding `COCCOCCO`, the result in assay [3], in [6], in assay [16] and in assay [9] was inactive. Also, the max response in [4] is -0.0574%; in assay [7], 0.722%; in [10] it was 3.81% and -4.43%; in assay [11] it was -11.3% (inactive) and -22% (inactive). Also, the Potency result in assay [5], in [14], in assay [15], in assay [8] and in assay [13] was “inactive” throughout. The activity change % (negative = inhibition) in [12] was 1.33% (inactive) and -16.2% (inactive).
`Cc1ccc(N)cc1O`: the outcome in [3] was inactive.
For the molecule `O=[N+]([O-])c1cc([N+](=O)[O-])c2ccccc2c1`, the activation in assay [1] was -0.539% (inactive). Besides, the result in assay [3], in assay [6], in [16] and in [9] was inactive. The max response in assay [4] was 44.3%; in assay [7] it was -2.69%; in assay [10], -9.65%; in assay [11], 12.9% (inactive). In addition, the Potency entry in assay [5], in assay [14], in [15], in assay [8] and in [13] was “inactive” each time. For the same molecule, the activity change % (negative = inhibition) in assay [12] is -11.2% (inactive).

The record behind these values is PubChem BioAssay (NCATS).
